# Only some compounds are listed: those with a hit (about 6.9% of all), similar ones and a draw of the others.
# IL-1B inflam inh = inhibitors of inflammasome signaling (IL-1 beta secretion); THP-1 LPS/ATP IL-1B secretion, AlphaLISA, 16 h; active compounds read low; activity change, % at 57.5 µM; 360,000 compounds, 4.7% hits; AID 743279; in the data active = activity change below about -50%; inconclusive = mostly about -30% to -49%; also: % is scaled to controls: 0 for no effect and ±100 for the full control effect
#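 THP-1 cells pretreated 1 hr with compounds (up to 57.5 uM final), then stimulated with LPS (250 ng/mL final) plus ATP (1.25 mM final); secreted IL-1B measured by AlphaLISA after 16 hr, decreased signal indicating inhibition.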
# Vif-APOBEC3F blk = inhibitors of Vif-A3F interaction. HeLa A3F-eYFP + Vif (tagged APOBEC3F with the HIV-1 protein that degrades it), YFP fluorescence increase. Potency, µM (titrated, usually from 46.1 µM), for the others: top-dose activity, negative = active. 390,000 compounds, 0.2% hits; also: potency is read from the fitted curve at half-maximal effect; % of control where 0% means no effect; nearly all actives have a fitted effect of over 65% in size
#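 Fluorescence increase (Ex 488/Em 500-530) after overnight compound treatment at 37 deg C flags inhibition of Vif-driven A3F-eYFP loss in stable HeLa A3F-eYFP/Vif cells seeded overnight beforehand.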
# Giardia killer = kills Giardia lamblia. Giardia lamblia trophozoite viability. activity change, % at 7.66 µM, hits read low. 340,000 compounds, 0.15% hits. AID 540267; in the data active = activity change below about -80%; inconclusive = between about -30% and that limit;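 also: parasites exposed to compound for two days anaerobically before the ATP read; % is scaled to controls: 0 for no effect and ±100 for the full control effect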
#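 Viability, read as ATP luminescence: trophozoites at 100 cells/well, compound added, 48 hrs anaerobic at 37 deg C, then 15-30 min room-temperature development before reading.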
# MCF10A rereplic = inducers of DNA re-replication in MCF 10A breast cells | MCF 10A DNA re-replication, Hoechst nuclear intensity, 48 h | Potency, µM (top dose mostly 46.1 µM), without a hit: at the highest dose activity, positive = re-replication, hits mostly activators | 350,000 compounds, 2.9% hits | AID 624296; also: potency is read from the fitted curve at half-maximal effect; % of control where 0% means no effect; nearly all actives have a fitted effect of over 50% in size
# Vif-A3G inh = blocks the Vif interaction with human APOBEC3G | Q9HC16 | HeLa A3G-eYFP + Vif (tagged APOBEC3G with the HIV-1 protein that degrades it), YFP fluorescence, overnight | Potency, µM (doses to about 46.1 µM), for the others: at the top dose activity, negative = active, hits mostly inhibitors | 410,000 compounds, 0.076% hits; also: potency is read from the fitted curve at half-maximal effect; % is scaled to controls: 0 for no effect and ±100 for the full control effect; nearly all actives have a fitted effect of over 60% in size
# Target sequence (Q9HC16 whole entry, looked up): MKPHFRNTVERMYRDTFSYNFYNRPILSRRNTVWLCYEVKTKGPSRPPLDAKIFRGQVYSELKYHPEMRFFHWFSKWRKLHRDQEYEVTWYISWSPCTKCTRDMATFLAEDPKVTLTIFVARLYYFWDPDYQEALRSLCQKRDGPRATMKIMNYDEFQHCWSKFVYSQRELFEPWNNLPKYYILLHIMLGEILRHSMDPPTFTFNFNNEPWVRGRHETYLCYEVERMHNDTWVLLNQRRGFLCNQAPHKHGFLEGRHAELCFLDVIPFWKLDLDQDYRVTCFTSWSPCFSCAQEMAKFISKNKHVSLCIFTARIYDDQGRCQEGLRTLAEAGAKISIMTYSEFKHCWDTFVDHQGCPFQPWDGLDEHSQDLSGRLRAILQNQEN
#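 Read-out is eYFP fluorescence (Ex 488/Em 500-530) from Vif-expressing HeLa A3G-eYFP cells; more signal means A3G escaped Vif-mediated degradation. Cells plated overnight, compound pinned in, incubated overnight at 37 deg C.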
# SW480 rerep = DNA re-replication induction in SW480 cells | SW480 DNA re-replication, Hoechst DNA content imaging, 48 h | Potency, µM (titrated, usually from 46.1 µM), for the others: at the highest dose re-replication activation, usual class: activators | 340,000 compounds, 1.8% hits; also: potency is read from the fitted curve at half-maximal effect; % of control where 0% means no effect; nearly all actives have a fitted effect of over 55% in size
#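 Compounds, transferred as 23 nL by pin tool, were incubated with cells for 48 hr; DNA content per nucleus was then quantified by Hoechst staining and fluorescence plate imaging.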
# * hit, by the source's call; i = inactive; ? = inconclusive; . = no result given; ! = not active in a repeat; [ ] = remark or other dose. Unless noted, calls follow the shape of the dose curve; as a rule, active = well fitted curve in the direction sought with a large enough effect; inconclusive = small, poorly fitted or top-dose-only effect, or another doubt; inactive = no such curve, though single readings can be large; an effect the other way counts as inactive or inconclusive.
SMILES,IL-1B inflam inh,Vif-APOBEC3F blk,Giardia killer,MCF10A rereplic,Vif-A3G inh,SW480 rerep
COc1cc(CC2C(=O)N(C)C(=O)N(C)C2=O)ccc1OCc1ccccc1,0,-1%,9,5.2µM*,0%,?
O=C(c1ccc(N2CCCCCC2)c([N+](=O)[O-])c1)N1CCC2(CC1)OCCO2,-18,-7%,21,23µM*,1%,17%
Cc1ccc2c(c1)C1CN(C)CCC1N2C(=O)Cc1cccs1 (configuration not stated),-2,-7%,-11,5%,2%,-3%
O=C(CCc1nc(C2=CCN(Cc3cccc(Cl)c3)CC2)no1)Nc1ccccc1F,.,-1%,.,.,2%,.
CCC1C(c2cc(OC)c(OC)c(OC)c2)c2cc3c(cc2OC1N1CCCC1)OCO3 (configuration not stated),-18,-13%,11,4.1µM*,?,8.2µM*
O=C1CCN(C(=O)CCCn2c(=O)oc3ccccc32)CC1,17,-22%,-21,0%,1%,-12%
CNc1cc(N2CCN(C)CC2)ccc1[N+](=O)[O-],14,-2%,2,17%,2%,1%
O=c1c2ccccc2nc(/C=C/c2ccccc2)n1-c1ccc(O)cc1,?,0%,-7,80%,2%,?
CCc1ccc(CNCCc2ccc(F)cc2)cc1,-83*,-3%,-18,?,0%,?
O=C1NC(=S)NC(=O)C1=Cc1ccc(Br)s1,-100*,?,-9,6%,?,1%
c1ccc(SSc2ccccc2)cc1,-101*,-1%,6,4%,-1%,?
O=c1[nH]sc2cc(F)ccc12,-108*,0%,?,?,-6%,?
Cc1ccc(Cn2c(SCc3ccc(C(=O)NC4CCCC4)cc3)nc3ccncc32)cc1,.,2%,.,.,?,.
CCCCCC(=O)N[C@@H](c1ccccc1)[C@@H](O)C(=O)O[C@H]1C[C@@]2(O)[C@@H](OC(=O)c3ccccc3)C3[C@](C)(C(=O)[C@H](O)C(=C1C)C2(C)C)[C@@H](OC1OCC(O)C(O)C1O)C[C@H]1OC[C@@]31OC(C)=O (some centres not stated),44,-7%,16,?,?,3.7µM*
CCCNc1nc(-c2cc(C(=O)Nc3ccccc3)on2)cc(C(C)C)n1,-101*,6%,?,14%,1%,-2%
Cc1ccc(C(O)(c2ccc(C)c(C)c2)C2CN3CCC2CC3)cc1C (configuration not stated),-86*,-1%,-4,?,3%,2%
COc1cc(/C=N/NP(=S)(c2ccccc2)c2ccccc2)ccc1O,60,-4%,0,11µM*,2%,-1%
Fc1ccc(CCNCc2ccc(Cl)c(Cl)c2)cc1,-53*,-21%,30,11%,-20%,?
Cc1cccc(C(=O)NCCC(=O)NCc2ccccc2F)c1,3,2%,-13,?,2%,-44%
CCOC(=O)[C@]12Cc3cc(Cl)ccc3[C@H]1N(Cc1ccccc1)C(=O)c1cc(OC)ccc12,-113*,.,.,.,.,.
C/C=C(\C)C(=O)N[C@@H](c1ccccc1)[C@@H](O)C(=O)O[C@H]1C[C@@]2(O)[C@@H](OC(=O)c3ccccc3)C3[C@](C)(C(=O)[C@H](OC(C)=O)C(=C1C)C2(C)C)[C@H](O)C[C@H]1OC[C@@]31OC(C)=O (some centres not stated),41,3%,?,0.23µM*,-31%,1.5µM*
ClC1=C(Cl)C(Cl)=C(Cl)C1=C/C=C/c1ccccc1,13,?,-7,3.7µM*,?,?
C=C1CC[C@H](O)C/C1=C/C=C1\CCC[C@]2(C)[C@@H]([C@H](C)CCCC(C)C)CC[C@@H]12,.,.,.,24µM*,.,15%
Nc1c(C(=O)Nc2ccc(Br)cc2F)sc2nc3c(cc12)N1CCC3CC1,.,2%,.,.,3%,.
O=C1CCCCC1,-25,-1%,-7,6%,-1%,-40%
SMILES,IL-1B inflam inh,Vif-APOBEC3F blk,Giardia killer,MCF10A rereplic,Vif-A3G inh,SW480 rerep
CCC(=O)Nc1nc2ccccc2n1CCN(C)C,-11,0%,27,?,0%,-9%
CN1C(=O)C(=Cc2ccc(N3CCCCCC3)o2)C(=O)N(C)C1=S,-26,i,-7,1%,?,-5%
Cc1ccc(N=Nc2cc(C)ccc2N)cc1,10,-3%,-13,?,-14%,7%
OC(Cn1cncn1)(Cn1cncn1)c1ccc(F)cc1F,17,7%,3,-7%,1%,?
O=C(O)c1c[nH]c2ccc(S(=O)(=O)N(CCCl)CCCl)cc12,0,6%,-8,0%,1%,-1%
C=CCNC(=O)c1c(N)n(Cc2ccco2)c2nc3ccccc3nc12,-14,-5%,-11,20%,-15%,12%
CC(C)C(=O)Nc1ccc([N+](=O)[O-])c(C(F)(F)F)c1,8,3%,3,-10%,1%,-84%
F/C(COc1ccc2c(c1)[nH]c1ccccc12)=C1/CN2CCC1CC2,.,.,.,22%,.,10%
O=C(/C=C/c1ccccc1)C1C(=O)c2ccccc2C1=O,1,-6%,?,?,2%,-6%
O=C(Nc1ccc(Cl)cc1)Nc1ccc(Cl)c(Cl)c1,-87*,0%,-11,?,6%,?
C[N+]1([O-])[C@@H]2CC[C@H]1CC(OC(=O)[C@@H](CO)c1ccccc1)C2 (some centres not stated),.,.,.,2%[20.6 µM],.,-1%[20.6 µM]
COc1ccc(C=C(C#N)c2ccc(OC)cc2)cc1,-58*,?,-16,?,-20%,?
COc1cc(O)c2c(c1)/C=C/C[C@H](O)[C@H](O)C(=O)CCC[C@H](C)OC2=O,-81*,.,.,.,-14%,.
Cc1nc2ccccc2c(=O)n1/N=C/c1cc(Br)cc(Br)c1O,149,-4%,-2,27%,1%,7.3µM*
COC(=O)C1=C(c2cccc(OCc3ccccc3)c2)C[C@@H]2CC[C@H]1N2C(=O)NCc1ccc2[nH]ccc2c1,0,5%,-15,5.2µM*,0%,-2%
C[C@H]1C[C@@H](C)C(=O)[C@@H]([C@H](O)CC2CC(=O)NC(=O)C2)C1,-90*,2%,?,4.6µM*,-5%,?
CC(C)(O)/C=C/C(=O)[C@](C)(O)C1[C@H](O)C[C@@]2(C)C3CC=C4C(C[C@H](O)[C@@H](O)C4(C)C)[C@]3(C)C(=O)C[C@]12C (some centres not stated),-87*,5%,7,1.3µM*,-22%,?
Fc1ccc(CNCCc2ccc3c(c2)OCO3)cc1,-11,14%,19,0%,0%,-2%
Cc1cc2c(C(C)C)c(O)c(O)c(C=O)c2c(O)c1-c1c(C)cc2c(C(C)C)c(O)c(O)c(C=O)c2c1O,.,.,.,?,10%,13µM*!
COc1ccc(C=C2C(=O)NC(=S)NC2=O)cc1,0,0%,1,0%,-5%,-3%
O=C(c1ccc2c(c1)N(Cc1ccc(F)cc1)CCS2)N1CCC2(CC1)OCCO2,-65*,0%,42,?,-2%,24%
c1ccc(C(c2ccccc2)N2CCN(c3ccc4ccccc4n3)CC2)cc1,0,0%,5,?,0%,-5%
